The values below come from paper PMC7862700, “An all-to-all approach to the identification of sequence-specific readers for epigenetic DNA modifications on cytosine”.

What all share (assay): DAPPL (digital affinity profiling via proximity ligation, sequencing); 10 mM Tris-HCl pH 7.5, 50 mM NaCl, 1 mM DTT, 4% glycerol, room temperature, 30 min; GST-TFs on glutathione beads, 16-mer random dsDNA library, 0.1% formaldehyde crosslink after washing; high values mean tight binding
The target in test [1] is T1, FEV (Homo sapiens, UniProt Q99581 1-238).
T1 sequence: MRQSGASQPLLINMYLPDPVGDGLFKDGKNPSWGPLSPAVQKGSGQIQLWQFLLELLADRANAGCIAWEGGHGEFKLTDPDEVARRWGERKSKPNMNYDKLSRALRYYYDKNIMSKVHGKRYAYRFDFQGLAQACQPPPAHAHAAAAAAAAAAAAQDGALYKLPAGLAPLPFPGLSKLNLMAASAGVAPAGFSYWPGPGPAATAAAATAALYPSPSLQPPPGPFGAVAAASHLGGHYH
The settings on record: protein: recombinant; tags: N-terminal GST; dsDNA, one strand shown. The method in brief:
(§1)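 In yeast, human transcription factors were expressed with a GST fusion, then pulled down on glutathione beads and given DNA barcodes. Pooled with a tag-only sample, they were exposed to 200 nmole of a 16-mer random double-stranded DNA library (Tris/NaCl/DTT/glycerol buffer, room temperature, 30 min), washed, crosslinked with 0.1% formaldehyde, proximity-ligated using BsaI/T4 ligase for 1 h at 37 °C, PCR-amplified and read on an Illumina NextSeq500. Each hexamer's frequency of reads for a factor, divided by the matching frequency for the tag-only sample, gives the binding signal.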

Test [2] addresses ETV5 (Homo sapiens, UniProt P41161 1-510). The settings on record: protein: recombinant; tags: N-terminal GST; dsDNA, one strand shown. The gist of the method: as §1
Test [3] deals with HSF1 (Homo sapiens, UniProt Q00613 1-529). The settings on record: protein: recombinant; tags: N-terminal GST; chain copies: 3; dsDNA, one strand shown. The gist of the method: as §1
HSF1, sequence (Q00613 whole entry): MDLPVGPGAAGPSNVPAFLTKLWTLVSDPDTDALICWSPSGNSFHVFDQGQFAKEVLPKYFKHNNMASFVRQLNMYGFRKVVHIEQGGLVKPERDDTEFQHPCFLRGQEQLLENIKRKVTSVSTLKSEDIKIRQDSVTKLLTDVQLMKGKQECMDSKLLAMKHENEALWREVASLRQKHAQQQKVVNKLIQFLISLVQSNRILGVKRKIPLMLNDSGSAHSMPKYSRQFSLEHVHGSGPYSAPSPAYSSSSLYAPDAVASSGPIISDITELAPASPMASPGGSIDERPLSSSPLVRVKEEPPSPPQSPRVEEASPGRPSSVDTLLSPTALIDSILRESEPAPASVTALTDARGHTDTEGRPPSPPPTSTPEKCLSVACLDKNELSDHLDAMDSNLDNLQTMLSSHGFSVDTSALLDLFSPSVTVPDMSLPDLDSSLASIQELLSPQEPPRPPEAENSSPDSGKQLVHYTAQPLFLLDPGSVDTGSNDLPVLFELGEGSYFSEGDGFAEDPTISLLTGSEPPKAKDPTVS
Test [4] addresses T2, SPIC (Homo sapiens, UniProt Q8N5J4 1-248).
T2 sequence: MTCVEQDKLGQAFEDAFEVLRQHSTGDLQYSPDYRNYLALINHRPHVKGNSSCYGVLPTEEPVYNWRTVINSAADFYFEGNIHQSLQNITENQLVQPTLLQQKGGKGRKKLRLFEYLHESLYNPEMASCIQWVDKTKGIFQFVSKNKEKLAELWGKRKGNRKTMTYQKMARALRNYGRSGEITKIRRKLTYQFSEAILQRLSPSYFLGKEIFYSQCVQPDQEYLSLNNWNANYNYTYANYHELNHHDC
The settings on record: protein: recombinant; tags: N-terminal GST; dsDNA, one strand shown. The method in brief: as §1

The target in test [5] is ELF4 (Homo sapiens, UniProt Q99607 1-663). The settings on record: protein: recombinant; tags: N-terminal GST; dsDNA, one strand shown. The method in brief:
as §1

The target of test [6] is T3, ELK4 (Homo sapiens, UniProt P28324-2 1-405).
T3 sequence: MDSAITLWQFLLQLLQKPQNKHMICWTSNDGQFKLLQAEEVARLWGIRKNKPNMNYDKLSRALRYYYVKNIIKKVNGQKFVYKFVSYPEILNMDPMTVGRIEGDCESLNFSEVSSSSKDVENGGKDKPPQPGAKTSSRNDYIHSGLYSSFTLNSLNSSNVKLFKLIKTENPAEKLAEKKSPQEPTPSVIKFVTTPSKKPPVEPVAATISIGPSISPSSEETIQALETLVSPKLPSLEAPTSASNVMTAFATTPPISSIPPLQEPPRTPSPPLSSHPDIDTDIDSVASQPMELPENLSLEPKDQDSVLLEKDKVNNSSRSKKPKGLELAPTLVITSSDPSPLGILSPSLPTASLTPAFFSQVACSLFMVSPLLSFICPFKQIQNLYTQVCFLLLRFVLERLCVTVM
The settings on record: protein: recombinant; tags: N-terminal GST; dsDNA, one strand shown. The method in brief: as §1

The target in test [7] is T4, ETV2 (Homo sapiens, UniProt O00321 1-342).
T4 sequence: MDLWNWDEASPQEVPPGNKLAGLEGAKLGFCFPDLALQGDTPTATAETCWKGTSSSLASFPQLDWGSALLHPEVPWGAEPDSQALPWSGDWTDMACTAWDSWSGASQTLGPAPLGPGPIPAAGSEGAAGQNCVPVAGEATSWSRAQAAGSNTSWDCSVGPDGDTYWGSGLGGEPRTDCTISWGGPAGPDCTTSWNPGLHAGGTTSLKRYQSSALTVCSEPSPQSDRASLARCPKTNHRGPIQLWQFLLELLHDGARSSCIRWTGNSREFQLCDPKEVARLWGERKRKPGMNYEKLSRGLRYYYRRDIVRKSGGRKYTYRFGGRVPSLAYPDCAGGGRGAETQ
The settings on record: protein: recombinant; tags: N-terminal GST; dsDNA, one strand shown. The method in brief:
as §1

For test [8], the target named is T5, ELF3 (Homo sapiens, UniProt P78545 1-371).
T5 sequence: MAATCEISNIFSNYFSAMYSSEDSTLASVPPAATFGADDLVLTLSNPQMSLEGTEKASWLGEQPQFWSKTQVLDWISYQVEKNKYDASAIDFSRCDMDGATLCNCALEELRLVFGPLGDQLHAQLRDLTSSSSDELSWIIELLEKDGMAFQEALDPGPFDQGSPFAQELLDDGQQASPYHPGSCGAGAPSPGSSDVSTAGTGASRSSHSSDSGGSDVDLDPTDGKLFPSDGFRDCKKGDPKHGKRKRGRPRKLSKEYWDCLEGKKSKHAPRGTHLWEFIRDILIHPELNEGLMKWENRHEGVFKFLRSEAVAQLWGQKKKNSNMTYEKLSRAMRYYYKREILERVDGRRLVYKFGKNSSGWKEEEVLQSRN
The settings on record: protein: recombinant; tags: N-terminal GST; dsDNA, one strand shown. The gist of the method: as §1

In test [9] the target is CRX (Homo sapiens, UniProt O43186 1-299). The settings on record: protein: recombinant; tags: N-terminal GST; dsDNA, one strand shown. The method in brief: as §1
CRX, sequence (O43186 whole entry): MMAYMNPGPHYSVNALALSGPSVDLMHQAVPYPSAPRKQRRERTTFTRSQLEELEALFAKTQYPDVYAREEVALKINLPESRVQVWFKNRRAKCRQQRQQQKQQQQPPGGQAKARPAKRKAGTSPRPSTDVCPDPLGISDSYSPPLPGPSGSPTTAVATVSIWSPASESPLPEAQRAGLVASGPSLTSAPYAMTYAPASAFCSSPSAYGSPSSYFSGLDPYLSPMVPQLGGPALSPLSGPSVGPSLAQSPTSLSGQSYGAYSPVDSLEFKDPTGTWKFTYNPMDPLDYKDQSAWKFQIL
The target of test [10] is ETV1 (Homo sapiens, UniProt P50549 1-477). The settings on record: protein: recombinant; tags: N-terminal GST; dsDNA, one strand shown. The gist of the method:
as §1

Test [11] deals with T6, ERF (Homo sapiens, UniProt P50548 1-548).
T6 sequence: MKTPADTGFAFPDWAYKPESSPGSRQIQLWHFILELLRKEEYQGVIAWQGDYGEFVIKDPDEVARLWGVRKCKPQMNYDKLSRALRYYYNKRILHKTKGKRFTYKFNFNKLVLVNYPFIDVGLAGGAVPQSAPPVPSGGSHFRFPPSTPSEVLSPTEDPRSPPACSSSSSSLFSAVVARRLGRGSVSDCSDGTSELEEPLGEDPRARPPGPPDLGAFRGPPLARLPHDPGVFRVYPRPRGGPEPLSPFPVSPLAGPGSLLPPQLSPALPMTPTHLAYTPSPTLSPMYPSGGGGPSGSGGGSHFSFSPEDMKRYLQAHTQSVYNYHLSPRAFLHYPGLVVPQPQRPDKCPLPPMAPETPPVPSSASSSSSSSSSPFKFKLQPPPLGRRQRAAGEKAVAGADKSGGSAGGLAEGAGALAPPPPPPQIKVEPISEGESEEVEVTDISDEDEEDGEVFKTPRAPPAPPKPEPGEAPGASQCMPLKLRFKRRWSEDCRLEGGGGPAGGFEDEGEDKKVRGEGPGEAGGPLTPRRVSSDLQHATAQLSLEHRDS
The settings on record: protein: recombinant; tags: N-terminal GST; dsDNA, one strand shown. The gist of the method: as §1

Test [12] has as its target T7, ETV3L (Homo sapiens, UniProt Q6ZN32 1-361).
T7 sequence: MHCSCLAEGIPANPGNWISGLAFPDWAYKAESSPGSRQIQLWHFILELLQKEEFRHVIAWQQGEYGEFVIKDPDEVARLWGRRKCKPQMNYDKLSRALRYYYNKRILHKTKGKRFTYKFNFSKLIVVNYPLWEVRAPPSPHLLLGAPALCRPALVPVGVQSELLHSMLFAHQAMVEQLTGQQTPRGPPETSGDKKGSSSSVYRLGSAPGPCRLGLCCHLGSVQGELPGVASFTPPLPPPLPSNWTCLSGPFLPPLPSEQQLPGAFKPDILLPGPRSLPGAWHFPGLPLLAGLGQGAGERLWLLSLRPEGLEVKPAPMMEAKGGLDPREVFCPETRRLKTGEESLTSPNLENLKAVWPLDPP
The settings on record: protein: recombinant; tags: N-terminal GST; dsDNA, one strand shown. The gist of the method: as §1

The target of test [13] is T8, ETS2 (Homo sapiens, UniProt P15036 1-469).
T8 sequence: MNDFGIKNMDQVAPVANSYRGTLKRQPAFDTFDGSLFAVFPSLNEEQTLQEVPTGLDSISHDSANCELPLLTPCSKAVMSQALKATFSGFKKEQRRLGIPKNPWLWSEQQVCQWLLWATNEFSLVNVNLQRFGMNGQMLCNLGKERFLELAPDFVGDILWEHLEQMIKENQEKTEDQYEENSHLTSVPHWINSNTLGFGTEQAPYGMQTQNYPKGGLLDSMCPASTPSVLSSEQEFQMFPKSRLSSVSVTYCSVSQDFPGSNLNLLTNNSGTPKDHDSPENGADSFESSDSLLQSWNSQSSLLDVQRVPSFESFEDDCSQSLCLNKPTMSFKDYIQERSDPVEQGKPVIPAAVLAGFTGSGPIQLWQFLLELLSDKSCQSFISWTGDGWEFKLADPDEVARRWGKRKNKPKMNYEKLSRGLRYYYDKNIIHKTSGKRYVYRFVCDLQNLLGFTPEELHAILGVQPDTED
The settings on record: protein: recombinant; tags: N-terminal GST; dsDNA, one strand shown. The gist of the method:
as §1

Test [14] deals with T9, SPDEF (Homo sapiens, UniProt O95238 1-335).
T9 sequence: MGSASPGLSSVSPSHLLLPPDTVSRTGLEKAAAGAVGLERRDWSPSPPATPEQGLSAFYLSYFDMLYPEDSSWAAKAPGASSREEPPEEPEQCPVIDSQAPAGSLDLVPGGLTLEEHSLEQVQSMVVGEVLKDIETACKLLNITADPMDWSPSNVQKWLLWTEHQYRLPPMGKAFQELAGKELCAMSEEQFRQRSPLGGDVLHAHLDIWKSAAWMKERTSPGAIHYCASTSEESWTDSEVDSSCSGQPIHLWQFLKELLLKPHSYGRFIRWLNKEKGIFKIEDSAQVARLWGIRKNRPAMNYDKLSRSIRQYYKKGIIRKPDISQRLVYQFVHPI
The settings on record: protein: recombinant; tags: N-terminal GST; dsDNA, one strand shown. The method in brief: as §1

The target of test [15] is T10, ETV7 (Homo sapiens, UniProt Q9Y603 1-341).
T10 sequence: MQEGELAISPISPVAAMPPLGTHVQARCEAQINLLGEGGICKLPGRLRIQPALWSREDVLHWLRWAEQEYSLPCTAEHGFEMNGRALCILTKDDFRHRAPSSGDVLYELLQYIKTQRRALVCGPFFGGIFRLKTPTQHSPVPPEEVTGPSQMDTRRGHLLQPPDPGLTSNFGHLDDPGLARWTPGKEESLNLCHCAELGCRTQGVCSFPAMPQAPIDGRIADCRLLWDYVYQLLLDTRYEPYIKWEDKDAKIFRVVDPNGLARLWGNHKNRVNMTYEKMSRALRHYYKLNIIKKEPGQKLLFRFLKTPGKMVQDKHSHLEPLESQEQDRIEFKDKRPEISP
The settings on record: protein: recombinant; tags: N-terminal GST; dsDNA, one strand shown. The gist of the method: as §1

Test [16] has as its target T11, ELF5 (Homo sapiens, UniProt Q9UKW6-2 1-255).
T11 sequence: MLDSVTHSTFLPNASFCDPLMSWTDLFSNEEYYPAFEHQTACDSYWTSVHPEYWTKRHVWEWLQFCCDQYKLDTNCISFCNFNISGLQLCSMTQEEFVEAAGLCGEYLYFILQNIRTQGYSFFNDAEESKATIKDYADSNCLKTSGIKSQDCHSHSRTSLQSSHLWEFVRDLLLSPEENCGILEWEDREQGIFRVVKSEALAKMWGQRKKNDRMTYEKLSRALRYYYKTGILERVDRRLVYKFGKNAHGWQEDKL
The settings on record: protein: recombinant; tags: N-terminal GST; dsDNA, one strand shown. The gist of the method: as §1

Test [17] concerns the target T12, ETV3 (Homo sapiens, UniProt P41162-2 1-143).
T12 sequence: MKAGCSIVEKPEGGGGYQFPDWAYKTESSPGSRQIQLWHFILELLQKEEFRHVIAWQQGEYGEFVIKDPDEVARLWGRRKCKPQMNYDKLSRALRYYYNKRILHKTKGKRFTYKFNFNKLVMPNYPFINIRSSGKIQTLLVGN
The settings on record: protein: recombinant; tags: N-terminal GST; dsDNA, one strand shown. The method in brief: as §1

In test [18] the target is ETV6 (Homo sapiens, UniProt P41212 1-452). The settings on record: protein: recombinant; tags: N-terminal GST; dsDNA, one strand shown. The method in brief:
as §1

ETV6, sequence (P41212 whole entry): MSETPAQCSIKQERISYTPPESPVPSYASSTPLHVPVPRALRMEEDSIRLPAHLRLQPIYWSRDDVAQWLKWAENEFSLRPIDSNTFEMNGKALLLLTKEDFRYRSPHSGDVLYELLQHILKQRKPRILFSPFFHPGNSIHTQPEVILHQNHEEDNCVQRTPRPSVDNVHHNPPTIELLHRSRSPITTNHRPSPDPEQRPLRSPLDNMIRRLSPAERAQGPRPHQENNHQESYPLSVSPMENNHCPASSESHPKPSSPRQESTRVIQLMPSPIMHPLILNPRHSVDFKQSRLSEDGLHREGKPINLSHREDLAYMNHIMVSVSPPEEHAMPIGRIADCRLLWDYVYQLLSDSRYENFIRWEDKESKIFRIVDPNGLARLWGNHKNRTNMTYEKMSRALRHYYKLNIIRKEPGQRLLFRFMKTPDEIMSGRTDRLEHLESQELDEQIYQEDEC
ELF4, sequence (Q99607 whole entry): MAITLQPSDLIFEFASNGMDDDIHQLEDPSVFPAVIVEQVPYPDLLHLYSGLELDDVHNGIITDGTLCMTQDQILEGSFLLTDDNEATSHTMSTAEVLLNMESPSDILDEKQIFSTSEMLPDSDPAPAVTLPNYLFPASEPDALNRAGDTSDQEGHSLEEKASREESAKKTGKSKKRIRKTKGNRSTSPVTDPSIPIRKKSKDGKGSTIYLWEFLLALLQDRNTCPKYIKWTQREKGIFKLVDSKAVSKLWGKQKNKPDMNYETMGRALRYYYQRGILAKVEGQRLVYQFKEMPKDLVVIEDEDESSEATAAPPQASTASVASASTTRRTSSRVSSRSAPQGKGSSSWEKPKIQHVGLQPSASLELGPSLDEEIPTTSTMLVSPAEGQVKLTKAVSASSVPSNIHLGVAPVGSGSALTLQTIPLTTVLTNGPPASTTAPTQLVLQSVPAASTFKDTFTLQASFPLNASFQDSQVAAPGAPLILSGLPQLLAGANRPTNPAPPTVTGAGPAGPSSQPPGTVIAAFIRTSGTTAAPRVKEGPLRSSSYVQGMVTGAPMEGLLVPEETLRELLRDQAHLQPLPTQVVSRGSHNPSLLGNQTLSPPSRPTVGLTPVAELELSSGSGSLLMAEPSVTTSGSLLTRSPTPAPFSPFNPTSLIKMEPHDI
ETV1, sequence (P50549 whole entry): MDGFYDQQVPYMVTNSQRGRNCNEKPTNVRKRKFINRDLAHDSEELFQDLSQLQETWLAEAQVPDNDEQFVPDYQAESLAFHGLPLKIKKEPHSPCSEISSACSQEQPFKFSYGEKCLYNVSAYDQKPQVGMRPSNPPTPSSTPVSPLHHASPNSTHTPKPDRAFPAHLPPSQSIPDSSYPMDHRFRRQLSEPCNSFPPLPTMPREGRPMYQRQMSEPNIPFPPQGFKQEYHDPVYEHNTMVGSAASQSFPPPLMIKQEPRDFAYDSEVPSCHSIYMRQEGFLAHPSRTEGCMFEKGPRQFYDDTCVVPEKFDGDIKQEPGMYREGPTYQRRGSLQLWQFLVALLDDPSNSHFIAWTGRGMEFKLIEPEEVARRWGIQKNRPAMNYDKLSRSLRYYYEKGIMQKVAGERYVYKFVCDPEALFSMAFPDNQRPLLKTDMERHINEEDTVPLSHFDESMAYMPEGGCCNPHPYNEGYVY
ETV5, sequence (P41161 whole entry): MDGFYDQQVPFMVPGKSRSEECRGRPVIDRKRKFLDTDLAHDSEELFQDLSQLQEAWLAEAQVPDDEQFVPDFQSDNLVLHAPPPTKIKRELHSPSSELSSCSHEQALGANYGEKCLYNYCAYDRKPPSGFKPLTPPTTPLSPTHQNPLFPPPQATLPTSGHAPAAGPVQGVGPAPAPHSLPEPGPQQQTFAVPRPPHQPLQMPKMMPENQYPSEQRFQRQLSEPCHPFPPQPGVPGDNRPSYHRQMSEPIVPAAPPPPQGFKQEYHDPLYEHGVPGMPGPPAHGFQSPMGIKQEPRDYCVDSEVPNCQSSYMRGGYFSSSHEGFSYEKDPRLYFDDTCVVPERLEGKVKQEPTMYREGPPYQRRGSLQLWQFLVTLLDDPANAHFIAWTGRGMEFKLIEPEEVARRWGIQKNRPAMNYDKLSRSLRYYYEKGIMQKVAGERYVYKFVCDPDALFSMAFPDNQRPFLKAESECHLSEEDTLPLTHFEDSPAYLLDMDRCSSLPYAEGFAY

Turning to TATTCA, the binding signal is 1.28 fold enrichment (6-mer frequency, TF over GST control) in [1]; 1.33 fold enrichment (6-mer frequency, TF over GST control) in [2]; 1.32 fold enrichment (6-mer frequency, TF over GST control) in [3]; 1.47 fold enrichment (6-mer frequency, TF over GST control) in [4]; 1.29 fold enrichment (6-mer frequency, TF over GST control) in test [5]; 1.33 fold enrichment (6-mer frequency, TF over GST control) in test [6]. Moreover, the binding signal in test [7] is 1.35 fold enrichment (6-mer frequency, TF over GST control); in [8], 1.31 fold enrichment (6-mer frequency, TF over GST control); in test [9], 1.42 fold enrichment (6-mer frequency, TF over GST control); in test [10], 1.28 fold enrichment (6-mer frequency, TF over GST control); in [11], 1.36 fold enrichment (6-mer frequency, TF over GST control); in [12] it was 1.43 fold enrichment (6-mer frequency, TF over GST control). The binding signal was 1.34 fold enrichment (6-mer frequency, TF over GST control) in test [13]; 1.28 fold enrichment (6-mer frequency, TF over GST control) in test [14]; 1.23 fold enrichment (6-mer frequency, TF over GST control) in test [15]; 1.24 fold enrichment (6-mer frequency, TF over GST control) in test [16]; 1.23 fold enrichment (6-mer frequency, TF over GST control) in [17]; 1.3 fold enrichment (6-mer frequency, TF over GST control) in test [18].
